The whole screen tested about 10,000 compounds, of which about 25 (0.2%) were called active.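 The calls were made as follows: active = compound among top-ranked inhibitors of TNF-induced VCAM-1 adhesion protein staining, with the hit upheld by image or statistical review; inactive = the rest, including hits rejected on review.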 For the sample, actives were picked, then their nearest neighbours and some compounds at random.
Assay: suppression of endothelial VCAM-1 upregulation – cell-based, plate reader, pooled HUVEC, TNFa stimulus (AID 454)
Conditions: HUVEC TNFa-induced VCAM-1 surface immunofluorescence; stronger effect = higher value,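 compound tested at 5 µM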

| Structure (SMILES) | inhibition |
| --- | --- |
| COC(=O)c1[nH]c2ccccc2c1NC(=O)CN1CCC(C(N)=O)(N2CCCCC2)CC1 | inactive |
| Cn1c(=O)[nH]c(=O)c2[nH]c(CN3CCN(C(=O)c4ccco4)CC3)nc21 | inactive |
| O=C1CC(N2CCOCC2)C(=O)N1c1ccccc1Cl (stereo not given) | inactive |
| O=C(Cn1cnc2ccccc2c1=O)NCCC(=O)N1CCN(c2ccccc2)CC1 | inactive |
| CC(=O)N1CCN(S(=O)(=O)c2cccc(C(=O)Nc3ccc4c(c3)CCC4)c2)CC1 | inactive |
| CCOC(=O)CS(=O)(=O)c1nc(-c2ccccc2)cc(C(F)(F)F)n1 | inactive |
| CN1C(=O)C(CC(=O)N2CCN(C(c3ccccc3)c3ccccc3)CC2)N(C)C1=O (stereo not given) | inactive |
| COc1ccc(-c2cc(C(F)(F)F)nc(SCCC(=O)N3CCOCC3)n2)cc1 | inactive |
| CCOC(=O)C(C(C)=O)c1nc(C)nc2c1nnn2Cc1ccccc1Cl (stereo not given) | inactive |
| O=C(c1ccco1)N1CCN(c2cccc(Cl)c2)CC1 | inactive |
| COc1ccc(C2=Nn3c(nnc3-c3ccccc3)SC2)cc1OC | inactive |
| C/C(=C\c1cc(C(=O)O)c(C)o1)CO | inactive |
| CC1(C)Cc2c(sc3c2c(=N)n(Cc2ccco2)c(=O)n3Cc2ccccc2)CO1 | inactive |
| O=C(Nc1ccc2c(c1)OCCO2)C1CCCN1S(=O)(=O)c1cccc2cccnc12 (stereo not given) | inactive |
| Cc1c(C)c2ccc(OC3CCCCC3=O)cc2oc1=O (stereo not given) | inactive |
| COc1ccc(CCNc2nc(N3CCOCC3)nc(N3CCOCC3)n2)cc1OC | inactive |
| CCOC(=O)c1cc2c(=O)n3ccccc3nc2n(CC(C)C)c1=NC(=O)c1ccco1 | inactive |
| CCOc1cccc(Oc2ccc(C(F)(F)F)cn2)c1 | inactive |
| COc1ccccc1CC(=O)NCc1ccc2c(c1)OCO2 | inactive |
| Cn1cccc1Cc1nnc(SCC(=O)N2CCOCC2)n1-c1ccc(F)cc1 | inactive |
| Cc1cc(C)nc(NC(=O)c2ccc(OC(C)C)cc2)n1 | inactive |
| CCC(C(=O)NC(C)CCc1ccco1)n1nc(C)n2c(cc3occc32)c1=O (stereo not given) | inactive |
| CCOc1ccccc1N1CCN(c2nc3ccccc3nc2C(C#N)C(=O)OC)CC1 (stereo not given) | inactive |
| O=S(=O)(Cc1ccc(Cl)cc1)Nc1ccc2c(c1)OCO2 | inactive |

| Structure (SMILES) | inhibition |
| --- | --- |
| O=C(Cn1nc(-c2ccc(Cl)cc2)ccc1=O)NCCCN1CCN(Cc2ccccc2)CC1 | inactive |
| CCOC(=O)N1CCN(C(=O)COc2cc(=O)n(C)c3ccccc23)CC1 | inactive |
| CCCc1cc(Nc2cccc(OC)c2)n2ncnc2n1 | inactive |
| Nc1nc(SCc2ccc(Cl)cc2Cl)n[nH]1 | inactive |
| COc1cc(/C=C/C(=O)CC(=O)/C=C/c2ccc(O)c(OC)c2)ccc1O | 85.5% (active) |
| Cn1c(C(=O)NCCN2CCN(c3ccccc3F)CC2)cc2c(=O)n(C)c3ccccc3c21 | inactive |
| COc1ccc(S(=O)(=O)N2CN(Cc3ccco3)c3nc4ccccc4nc32)cc1 | inactive |
| Cc1ccc(S(=O)(=O)N2CCCC2)cc1S(=O)(=O)N1CCCC1 | inactive |
| O=C(Nc1ccc(-c2noc(-c3cccs3)n2)cc1)c1cccnc1 | inactive |
| COc1ccc2nc(CC(C)(C)CC(=O)O)c[n+]([O-])c2c1 | inactive |
| Clc1ccc(OCc2nnc(SCCN3CCCCC3)n2Cc2ccco2)cc1 | 82.9% (active) |
| CCOC(=O)c1sc(Nc2nc3c(OC)cccc3s2)nc1C | 73.7% (active) |
| COc1ccccc1NC(=O)N1CCN(c2cccc(C(F)(F)F)c2)CC1 | inactive |
| COc1cccc(Cn2c(Oc3ccccc3)nc3c2c(=O)n(C)c(=O)n3C)c1 | inactive |
| CC(C)(C)C1=Nn2c(nnc2-c2n[nH]c3c2CCC3)SC1 | inactive |
| CCN1CCN(C(c2ccc(F)cc2)c2nnnn2Cc2cccs2)CC1 (stereo not given) | inactive |
| CC1CCCN(S(=O)(=O)c2ccc(C(=O)Nc3nnc(-c4ccccc4Cl)o3)cc2)C1 (stereo not given) | 77.1% (active) |
| CCN1CCN(Cc2ccc(NC(=O)Nc3ccc(SC)cc3)cc2)CC1 | inactive |
| COc1ccc(CNc2oc(-c3cccc4ccccc34)nc2C#N)cc1 | inactive |
| Cn1c(SCc2cccc3ccccc23)nnc1-c1ccco1 | inactive |
| Cn1c(=O)c2c(nc(NCCCO)n2CCc2ccccc2)n(C)c1=O | inactive |
| Nc1nc(N2CCCCC2)nc(N(c2ccccc2)c2ccccc2)n1 | inactive |
| CC(=O)Oc1ccc(CCC(C)OC(C)=O)cc1 (stereo not given) | inactive |
| Cn1c(=O)cc(OCCCC(=O)Nc2ccc3c(c2)OCCO3)c2ccccc21 | inactive |

| Structure (SMILES) | inhibition |
| --- | --- |
| CCC(=O)N(Cc1ccco1)c1nc(-c2cc(OC)ccc2OC)cs1 | inactive |
| CS(=O)(=O)N1CCCC(C(=O)NCc2ccccc2Cl)C1 (stereo not given) | inactive |
| Cc1cc(NC(=O)CSc2nnc(COc3cccc(C)c3C)n2Cc2ccco2)no1 | inactive |
| COc1cccc(OCCn2ccnc2)c1 | inactive |
| Cc1ccc(-c2nc3cnccn3c2Nc2ccc3c(c2)OCO3)o1 | inactive |
| CCOc1cc2[nH]c(=S)n(CC3CCCO3)c(=O)c2cc1OCC (stereo not given) | inactive |
| OCCn1c(-c2ccc3c(c2)OCO3)csc1=Nc1ccccc1 | inactive |
| CCc1oc2ccccc2c1C(=O)c1cc(Br)c(O)c(Br)c1 | inactive |
| CCc1ccccc1NC(=O)CN(c1cccc(OC)c1)S(C)(=O)=O | inactive |
| Cc1cc(NC(=O)c2cc(-c3ccco3)on2)n(-c2ccccc2)n1 | inactive |
| CCOC(=O)c1ccc(N=c2sc(C(=O)OC)cc(=O)n2Cc2ccco2)cc1 | 95.5% (active) |
| CCOC(=O)N1CCN(S(=O)(=O)c2cc(Cl)ccc2Cl)CC1 | inactive |
| CCOc1ccccc1NC(=O)CCN1CCN(S(=O)(=O)c2ccc(Br)cc2)CC1 | inactive |
| Cc1ccc(SC(C)c2nc(-c3ccccc3)no2)cc1 (stereo not given) | inactive |
| Cc1cc(C)nc(SCc2nnc(SCc3ccccc3Cl)o2)n1 | inactive |
| COC(=O)c1cc(=O)n(Cc2ccc3c(c2)OCO3)c(=Nc2ccccc2)s1 | 96% (active) |
| Cc1cc(C)n(-c2nc3ccccc3c(=O)n2OCCOc2ccccc2)n1 | inactive |
| Clc1cccc(-c2nnc3sc(-c4ccccc4)nn23)c1 | inactive |
| Clc1ccc(C2=Nn3c(nnc3-c3n[nH]c4c3CCC4)SC2)cc1Cl | 106% (active) |
| COc1ccc(-c2cc(C(=O)NCc3ccc(Cl)cc3)no2)cc1OC | inactive |
| CCc1ccc2[nH]c(=O)c(C(c3nnnn3CC3CCCO3)N3CCCc4ccccc43)cc2c1 (stereo not given) | 93.2% (active) |
| O=C(NCC1CCCO1)c1ccc(C(=O)NCC2CCCO2)cc1 (stereo not given) | inactive |

Source: PubChem BioAssay AID454 (Sanford-Burnham Center for Chemical Genomics, 2006)
